Some of the results follow. Results filed as inconclusive are left out. Active and inactive are the calls of the source. Calls come from the whole dose curve; as a rule, active = well fitted inhibition curve with a large enough effect; inconclusive = small, poorly fitted or top-dose-only effect; inactive = no such curve, though single readings can be large or run the other way.

Sequence of Nicotinamide N-methyltransferase (Homo sapiens) (P40261 whole entry, looked up): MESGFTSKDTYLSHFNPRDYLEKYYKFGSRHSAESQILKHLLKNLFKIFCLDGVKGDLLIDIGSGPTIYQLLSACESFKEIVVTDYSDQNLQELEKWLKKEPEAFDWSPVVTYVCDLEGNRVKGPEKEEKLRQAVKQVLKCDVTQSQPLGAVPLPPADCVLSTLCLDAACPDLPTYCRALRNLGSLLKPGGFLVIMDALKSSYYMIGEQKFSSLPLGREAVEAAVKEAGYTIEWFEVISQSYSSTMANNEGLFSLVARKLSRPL

This experiment addresses Nicotinamide N-methyltransferase (Homo sapiens) (UniProt P40261). As to the kind of experiment: Counterscreen qHTS for Inhibitors of N-terminal methyltransferase 1 (NTMT1): NNMT MTaseGlo assay. The settings on record: NNMT MTase-Glo luminescence, SAH detection; series mostly up to 57.1 µM. The source says: Assay Submitter (PI): Rong Huang Ph.D. Purdue University, West Lafayette, IN 47907 The N-terminal methytransferase 1 is the first methyltransferase that methylates protein alpha-N-amines and plays an important role in regulating cell mitosis, chromatin interactions and DNA repair. It is observed to be over-expressed in various cancer patient tissues like malignant melanoma and colorectal cancer tissues. Knockdown of NTMT1 in cancer cells causes cell mitotic defects and enhances sensitivity to DNA damaging chemotherapeutics. […] These critical cellular processes in which NTMT1 is implicated, coupled with emerging links to cellular dysfunction, strengthen the inference that NTMT1 is a compelling novel anticancer target. […] To address this unmet need, a panel of assay is created and established to enable quantitative high-throughput screening (qHTS) for novel, potent, and selective small molecule NTMT1 inhibitors. […] MTaseGlo Assay is a luminescence screen that measure the activity of methyltransferases based on the reaction product S-adenosyl homocysteine (SAH). […]
Materials: NNMT enzyme, SAM, NA, and control is provided by the Huang laboratory. […] 11; Detection; Luminescence; Plates were read using luminescence optics on a ViewLux detector (PerkinElmer). […]
On to `COc1cc2ncnc(Nc3cccc(Cl)c3F)c2cc1OC(=O)N1CCN(C)C[C@H]1C`, for which the compound was called inactive.

As to `CC(C)(O)c1ccc2c(c1)C(=O)CC1[C@](C)(CO)CCC[C@]21C` (some centres not stated), the compound was called inactive.

Values taken from PubChem BioAssay AID1645878 (National Center for Advancing Translational Sciences (NCATS), 2021).
